Laboratory results reported in PubChem BioAssay AID990 (National Center for Advancing Translational Sciences (NCATS), 2007).
The source made the active and inactive calls.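 Rule for the calls: active = compound that made reporter-free parental cells show up as glowing objects under laser imaging, so likely a fluorescent false positive; inactive = the rest.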

Assay: Parental Cell Counter Screen Assay for Epigenetic Modulators
Conditions: parental c127i cells, compound fluorescence imaging, 30 h
Text: NIH Molecular Libraries Screening Centers Network [MLSCN] NIH Chemical Genomics Center [NCGC] MLSCN Grant: 1 X01 MH079860-01 Assay Provider: Elisabeth D. Martinez, University of Texas SW Medical Center NCGC Assay Overview: This assay is a counter screen for the Locus Derepression (LDR) assay (PubChem AID 597). The LDR assay detects the derepression of a GFP reporter that is stably integrated in a region of the genome of murine c127i mammary cells that is presumably silenced. Compounds that cause derepression of the locus to express GFP are identified by enumerating GFP positive cells using a laser-scanning microplate cytometer. […] Compounds active in the parental c127i cells are likely fluorescent.
NCGC Assay Protocol Summary: Two hundred and fifty cells in 5 uL per well were dispensed into black, clear-bottom 1536-well plates. Twenty-three nL compound was transferred to the assay plate and cells were incubated 30 hours at 37 C. Medium was removed, cells were washed two times with PBS, and fluorescent cells were enumerated as objects between the sizes of 20 to 120 um width and depth using a laser-scanning microplate imager (Acumen Explorer Ex3, TTP Labtech).

| SMILES | outcome |
| --- | --- |
| CC(C)C(=O)NC(c1ccco1)c1cc(Cl)c2cccnc2c1O (stereo not given) | inactive |
| Oc1c(C(Nc2ccccc2C(F)(F)F)c2ccccn2)ccc2cccnc12 (stereo not given) | inactive |
| CC(C)C(=O)NC(c1ccc(Cl)cc1Cl)c1ccc2cccnc2c1O (stereo not given) | inactive |
| CC(C)C(=O)NC(c1ccc(C(C)C)cc1)c1cc(Cl)c2cccnc2c1O (stereo not given) | inactive |
| COc1ccc(C(NC(=O)C(C)C)c2ccc3cccnc3c2O)cc1 (stereo not given) | inactive |
| Cc1cc(C)n(-c2nc(N(C)C)nc(N(C)C)n2)n1 | inactive |
| O=Nc1ccc(O)c2ncccc12 | inactive |
| Cc1cc(C)n(-c2nc(NC(C)C)nc(NC(C)(C)C)n2)n1 | inactive |
| CC(C)C(=O)NC(/C=C/c1ccccc1)c1cc([N+](=O)[O-])c2cccnc2c1O (stereo not given) | inactive |
| O=C(CSc1cccc2cccnc12)N1CCCC1 | inactive |
| Oc1c(C(Nc2ccccn2)c2ccco2)cc(Cl)c2cccnc12 (stereo not given) | inactive |
| CC(C)C(=O)NC(c1ccco1)c1cc([N+](=O)[O-])c2cccnc2c1O (stereo not given) | inactive |
| CCNc1nc(NCC)nc(-n2nc(C)cc2C)n1 | inactive |
| COc1ccc(C(=O)NC(c2ccco2)c2cc(Cl)c3cccnc3c2O)cc1 (stereo not given) | inactive |
| CC(/C=C/C(=O)NO)=C\[C@@H](C)C(=O)c1ccc(N(C)C)cc1 | inactive |
| CC(C)C(=O)NC(c1cccs1)c1cc(Cl)c2cccnc2c1O (stereo not given) | inactive |
| CCN1CSC(=S)N(CC)C1 | inactive |
| O=C1OCCC1Sc1cccc2cccnc12 (stereo not given) | inactive |
| c1ccc(Nc2nc(Nc3ccccc3)nc(-n3cccn3)n2)cc1 | inactive |
| Oc1ccc(COCc2ccccc2)c2cccnc12 | inactive |

| SMILES | outcome |
| --- | --- |
| O=C(CSc1cccc2cccnc12)Nc1ccccc1 | inactive |
| O=C(Cc1ccccc1)NC(c1ccco1)c1ccc2cccnc2c1O (stereo not given) | inactive |
| CC(C)C(=O)NC(c1ccco1)c1ccc2cccnc2c1O (stereo not given) | inactive |
| COc1cccc(C(=O)NC(c2ccco2)c2cc(Cl)c3cccnc3c2O)c1 (stereo not given) | inactive |
| COc1ccc(NC(c2ccccn2)c2ccc3cccnc3c2O)cc1 (stereo not given) | inactive |
| CC(C)C(=O)NC(c1ccc(N(C)C)cc1)c1ccc2cccnc2c1O (stereo not given) | inactive |
| Oc1c(C(Nc2ccccn2)c2ccccn2)ccc2cccnc12 (stereo not given) | inactive |
| Cc1cc(C)n(-c2nc(NC(C)C)nc(NC(C)C)n2)n1 | inactive |
| Cc1ccc2ccc(C(Nc3cccc(Cl)c3)c3ccccn3)c(O)c2n1 (stereo not given) | inactive |
| Cc1cc(NC(c2ccccn2)c2ccc3cccnc3c2O)no1 (stereo not given) | inactive |
| CCOCc1ccc(O)c2ncccc12 | inactive |
| c1cnn(-c2nc(N3CCOCC3)nc(N3CCOCC3)n2)c1 | inactive |
| COCc1cc(CN2CCN(C)CC2)c(O)c2ncccc12 | inactive |
| CN1CCN(Cc2cc(Cl)c3cccnc3c2O)CC1 | inactive |
| COc1ccc(C)cc1NC(c1ccccn1)c1ccc2cccnc2c1O (stereo not given) | inactive |
| Cc1ccc(N=Nc2ccc(O)c3ncccc23)cc1C | inactive |
| CN1C(=S)SC(c2ccccc2)N(C)C1c1ccccc1 (stereo not given) | inactive |
| O=C(CSc1cccc2cccnc12)NCc1ccccc1 | inactive |
| O=C(CC(c1ccco1)S(=O)(=O)c1ccccc1)c1ccc(F)cc1 (stereo not given) | inactive |
| COC(=O)c1cccc(NC(c2ccccn2)c2ccc3cccnc3c2O)c1 (stereo not given) | inactive |
